ChEMBL document CHEMBL3988442, “University of Dundee, Small-Polar-MMV Screening Library” (2021)
Hit rate of the full screen: of about 48,000 compounds, about 13,000 (27%) showed an effect of 50% or more. This is one part of the list.

test system: Wolbachia pipientis; assay: Anti-Wolbachia Cell-Based Screen; format: functional; parameters: scale not given: in the data most compounds retested in dose-response had high values; conditions: 5 µM

Structure (SMILES)	Percent Effect [%]
FC(F)(F)c1c[nH]c(C2CCN(c3ncccn3)CC2)n1	-5.698
Cc1n[nH]c(C)c1CCCNCc1cn(CCC(N)=O)c2ccccc12	-2.861
Cc1cc(N2CCN(C(=O)c3cc(Cl)c[nH]3)CC2)nc(C)n1	-11.81
COc1ccc(C(=O)NCCc2nnc3ccccn23)c(OC)c1	-1.311
CC(C)CN1C[C@@H]2CN(c3cnccn3)C[C@@H]2C1=O	-19.41
Cc1noc([C@@H]2CCCN2C(=O)C2CCN(C(=O)C3CCC3)CC2)n1	-13.41
COc1ccsc1C(=O)NC1CCN(c2cccc(F)c2)CC1	98.27
CNC(=O)C(CC(C)C)NC(=O)c1cccc(-c2n[nH]c(C)n2)c1 (stereo not given)	-1
CCOc1cc(C(=O)O)cc(-c2ccccc2)c1OC	-26.33
COc1cccc(CNc2cc(C)nc(-c3ccncc3)n2)c1OC	-14.13
COc1cccc(CN(C)Cc2cccc(C#N)c2)c1OC	-9.148
O=C(CCc1nccs1)N1CCN(c2cccnn2)CC1	5.775
O=S(=O)(C1CC1)N1CCOC2(COCCN(c3ncccn3)C2)C1 (stereo not given)	-6.11
CS(=O)(=O)NC(=O)c1nnn(-c2cccc(F)c2)c1C1CC1	110.8
CC(CNC(=O)c1cccc(-n2cccn2)c1)Cn1ccnc1 (stereo not given)	-7.057
Cc1ccc(NC2CCN(C(=O)CCc3ccsc3)CC2)nn1	107.5
Cc1cccc(CN2CCc3c(CNC(=O)CC#N)nn(C)c3C2)n1.O=C(O)C(F)(F)F	-9.631
Cc1csc(N2CCCN(C(=O)c3nccnc3N)CC2)n1	0.5076
NC(=O)N1CCC2(CCN(Cc3cccc(F)c3)CC2)CC1.O=C(O)C(F)(F)F	7.684
O=C(O)c1cc(-c2ccncc2)cc(S(=O)(=O)N2CCSCC2)c1	-4.815
Cc1ncsc1CN1CC[C@H]2OCC[C@@]2(C(=O)N2CCCC2)C1	-2.591
C/C=C(/C)C(=O)NS(=O)(=O)c1ccc(Cl)cn1	2.315
COc1cc(N2CC[C@@H]3O[C@H](C(=O)NCC4CC4)C[C@@H]32)ncn1	97.06
CN(C)C(=O)c1cn[nH]c1C1CCCN1Cc1cncn1C (stereo not given)	96.91
O=C(O)C(F)(F)F.O=C1CCCN1CC1CN(CC2CCOCC2)Cc2nccn2C1 (stereo not given)	-5.52

Structure (SMILES)	Percent Effect [%]
O=C(NCC1=CCCCC1)C(c1cccnc1)N1CCCC1 (stereo not given)	4.63
Cc1ncc(-c2ccnc(SCCN)n2)c(-c2ccco2)n1	79.73
CC(=O)N1CCCC(C(=O)NCCOc2cc(C)cc(C)c2)C1 (stereo not given)	99.72
N#Cc1ccnc(N2CCN(CC(O)c3ccc(F)cc3F)CC2)c1 (stereo not given)	-23.85
CC(C)c1noc(CN2CCCC2c2noc(C(C)C)n2)n1 (stereo not given)	108.9
Cc1ccc(S(=O)(=O)N2CCC(S(C)(=O)=O)CC2)cc1C	132.3
Cc1ccoc1C(=O)N1CC[C@@H]2O[C@@H](C)C[C@H]2C1	0.7135
Cl.c1cc(CNc2cnc(C3CCCN3)cn2)ccn1 (stereo not given)	93.64
CC(C)CN1CCC(C(=O)NCCNC(=O)c2ccco2)CC1	-4.338
Cc1cccc(NC2CCN(C(=O)Nc3cc(C)on3)CC2)n1	-9.175
Cc1cc(C(=O)N2CCc3ncnc(N4CCSCC4)c3CC2)[nH]n1	-7.195
Cc1cc(C(=O)NC2CCN(CC(N)=O)CC2)nn1C(C)(C)C	133.1
CCSc1ncc(CN2CCN(c3ncc(C)c(N)n3)CC2)cn1	-0.8762
Cc1cc(C(=O)N2CCC(n3cc(CO)nn3)CC2)ccc1F	2.644
O=c1[nH]nc(CCCN2CCOCC2)n1Cc1cccc(F)c1	102.2
O=C(C1CCOc2ccccc2C1)N1Cc2cnn(CCO)c2C1 (stereo not given)	-2.46
N#Cc1nccnc1N1CCC(OCCCc2ccccc2)C1 (stereo not given)	1.367
COc1ccc(NC(=O)c2ccc(-n3ncc(C#N)c3N)cc2)cn1	-17.39
Cc1noc(C)c1CN1CCc2ncc(Cn3cccn3)n2CC1.O=C(O)C(F)(F)F	-5.332
CCNS(=O)(=O)c1ccc(C)c(C(=O)N(C)Cc2ccco2)c1	-0.5279
COc1ccc(-c2nc(CN3CCc4c(ncn4C)C3)cs2)cc1	30.48
CNc1cc2c(nn1)CCN(C(=O)c1cccc3c1OCCO3)C2	94.51
F[C@@H]1CN(CC2CC2)C[C@@H]1OCc1nc2cnccc2[nH]1	0.2441
O=C(CCN1C(=O)CCC1=O)Nc1ccc(Oc2ccc(Cl)cc2)nc1	-10.42
CC(C)(C)n1ncc2c1NC(=O)CC2c1ccccc1 (stereo not given)	1.075

Structure (SMILES)	Percent Effect [%]
COc1ccc(CN2CCO[C@@H]3C[C@@H](C(=O)NC(C)C)C[C@H]32)cc1.O=C(O)C(F)(F)F	-0.6614
COCC(=O)NCc1cc(=O)n2c(n1)CN(Cc1ccco1)CCC2	106.6
Cc1nnc(C[C@@H]2COC[C@H]3CN(C(=O)c4ccco4)C[C@@H]23)o1	-16.71
OCC1CCCN(c2ncnc3c2Cc2ccccc2OC3)C1 (stereo not given)	5.574
Cc1cc(CNc2ccc3nc(C)sc3c2)no1	5.343
CC(=O)c1ccccc1C(=O)NCC1(CO)CC1	-16.93
Cl.NCc1ccc(OC(F)F)cc1OC(F)F	-11.87
CCc1nc(CNC(C)c2cccc(N3CCCC3=O)c2)cs1.Cl (stereo not given)	4.92
Cc1cc(C(=O)NCC2CCCC2)c(C)n1-c1cccnc1	5.973
Cc1nn(C)c(C)c1C1CCCN1CCOc1cccc(C#N)c1 (stereo not given)	-3.583
COCCNC(=O)[C@H]1CC[C@@H]2[C@@H](CCN2c2ncc(F)cn2)O1.O=C(O)C(F)(F)F	0.7223
CNC(=O)[C@@]12CCO[C@@H]1CCN(S(=O)(=O)c1ccccc1)C2	-56.29
CCOc1nc2cccnc2n(CC(=O)NCCOC)c1=O	-3.624
Cc1occc1C(=O)N1CCCC2(CCN(CCN3CCCC3)C2=O)C1.O=C(O)C(F)(F)F (stereo not given)	-1.514
CC(=O)c1cc(CN2C[C@H]3CC[C@@H]2CN(S(=O)(=O)N(C)C)C3)cs1	-15.69
Cc1nn(C)c2c(N3CCN(C(=O)c4ccccc4)CC3)ncnc12	3.277
COCC(=O)N1CCN(Cc2cc(-c3ccncc3)nn2C)CC1	92.41
CN1CC2(CCN(Cc3cccnc3)CC2)c2cccc(F)c21.Cl	16.02
CCC(NC(=O)CC(F)(F)F)c1ccccc1OCC(=O)N1CCCC1 (stereo not given)	-4.718
Cc1nn(C)c2nc(N3CCC(C(O)c4nccn4C)CC3)sc12 (stereo not given)	-3.971
CC(O)c1cn(C2CCN(C(=O)C3(C)CCN(C)CC3)CC2)nn1 (stereo not given)	3.786
CCOc1cccc(CNc2ccccc2C(=O)OC)c1O	0.1063
Cc1cc(-c2nccs2)nc(C2CCN(Cc3ccncc3)CC2)n1.Cl	130.1
Cc1nc(O)cc(CCNc2nccc(CCC(F)(F)F)n2)n1	19.69
CCC(NS(C)(=O)=O)c1ccccc1OC (stereo not given)	-5.645

Structure (SMILES)	Percent Effect [%]
CNC(=O)CN([C@H]1C[C@H]2CCOC[C@H]2C1)S(=O)(=O)c1ccccc1	119.6
O=C(CCO)N1CCC2(CCc3ccc(-c4ccoc4)cc32)CC1	-1.453
CCC(NC(=O)c1cccc2[nH]ccc12)C(=O)N1CCOCC1 (stereo not given)	-2.082
Cc1cnn(CC2CCCN2C(=O)c2ccc3[nH]c(=O)[nH]c3c2)c1 (stereo not given)	143.3
Cc1n[nH]cc1CNC(C(=O)N1CCCCC1)c1ccccc1 (stereo not given)	2.279
CN(C)c1ncc(CN2CCC(c3nnsc3S(C)(=O)=O)CC2)cn1	-8.857
COCCN1CCC2(COCCN(C(=O)Cc3cccs3)C2)C1.O=C(O)C(F)(F)F (stereo not given)	3.842
CC(C)S(=O)(=O)NCC1CCCN(C(=O)c2cccnc2)C1 (stereo not given)	-9.569
Cl.Cl.O=C(NCc1cncc2c1CCN(C1CCOCC1)C2)c1ccco1	116
FC(F)(F)c1ccnc(N2CCCOCC2)c1	1.908
CCCC(C#N)NC(=O)Cc1csc(CC)n1 (stereo not given)	-2.381
CCOc1cccc(C(=O)NCCC(=O)NCc2ccncc2)c1	103.5
O=C(NCCNc1ncccn1)C1CCN(CC(F)(F)F)CC1	1.799
CN(CC1CCOC1)S(=O)(=O)c1cccc(C(=O)N2CCOCC2)c1 (stereo not given)	110.2
O=C(CN1CCC(c2cccc(F)c2)C1)NCc1ccco1 (stereo not given)	-26.03
O=C(NC1CC1)c1cnc(-c2noc3cc(N4CCCCC4)ccc23)s1	-8.879
CCNc1ncc(CN(CCN(C)C)Cc2ccc(C)s2)cn1	9.658
Cc1cnn(C2CN(CC(=O)NCC3(c4ccccc4)CC3)C2)c1	-47.8
O=C1CO[C@H]2CN(C3CCOCC3)C[C@H]2N1Cc1ccc(F)cc1	15.12
CCN1CCN(C(=O)c2ccnc(N(C)C)c2)CC1	-10.63
CNCc1ccc([C@@H]2CN(C(C)=O)C[C@H]2C(=O)N(C)C)cc1.Cl	99.26
CNc1ncc(CN2CCC(c3nnsc3S(C)(=O)=O)CC2)cn1	122
CC(=O)N(C)CC(=O)NC1(c2ccc(F)cc2)CCCC1	-10.47
CC(c1ccccn1)N(C)C(=O)NCCn1c(=O)oc2ccccc21 (stereo not given)	-13.01
CC1CCN(CCNC(=O)c2ccn(-c3ccccc3)n2)CC1	84.83
